From PubChem BioAssay AID602405 (Broad Institute, 2012)
Among all 360,000 compounds or so, about 350 (0.097%) were called active. The sample holds actives, similar compounds and a random draw of the others, so the mix is not that of the screen. No stated cut-off is given here; in the data, active means inhibition above about 16% (passing the limit was not always enough); inconclusive means no clear call, values can overlap the other calls; inactive means below that.

What follows are compounds tested on UDP-N-acetylbacillosamine N-acetyltransferase PglD (Campylobacter jejuni) (assay: C. jejuni PglD acetyltransferase inhibitors, primary screen, biochemical, DTNB colorimetric, single point (AID 602405)). Settings: purified PglD enzyme, DTNB colorimetric CoA detection; at 12.5 µM; active compounds read high.

Question: For `COC(=O)[C@H]1[C@H](CO)[C@H]2Cn3c(ccc(-c4ccccc4F)c3=O)[C@@H]1N2C(=O)C1CCC1`, which inhibition is on record?
Answer: The inhibition was -2.57% (inactive).

Question: Which inhibition does the source give for `c1ccc2sc(N3CCNCC3)nc2c1` here?
Answer: Its inhibition is 53.7% (active).

Question: `COc1ccc(-c2ccc([C@H]3[C@H](CO)N4CCCCN(C(=O)Cc5ccncc5)C[C@@H]34)cc2)cc1` was tested. Which inhibition did it give?
Answer: The inhibition was 2.61% (inactive).

Question: Which inhibition does the source give for `C[C@H](CO)N1C[C@H](C)[C@H](CN(C)C(=O)Oc2ccc3ccccc3c2)OCc2cnnn2CCCC1=O` here?
Answer: Its inhibition is -0.0925% (inactive).

Question: Which inhibition does the source give for `O=C(Cc1ccncc1)N1CCCCN2[C@@H](CO)[C@H](c3ccc(-c4ccncc4)cc3)[C@@H]2C1` here?
Answer: Its inhibition is 18.4% (active).

Question: `C/C=C/c1ccc([C@H]2[C@H](CO)N3CCCCN(C(=O)Cc4ccncc4)C[C@@H]23)cc1` was tested. Which inhibition did it give?
Answer: Its inhibition is 4.91% (inactive).

Question: How did the inhibition turn out when `O=C(O)[C@H]1[C@H](CO)[C@H]2Cn3c(cccc3=O)[C@@H]1N2C(=O)c1ccccc1` was run?
Answer: Its inhibition is 3.27% (inactive).

Question: How did the inhibition turn out when `COC(=O)[C@H]1[C@H](CO)[C@H]2Cn3c(cccc3=O)[C@H]2N1CC1CC1` was run?
Answer: The inhibition was 3.33% (inactive).

Question: How did the inhibition turn out when `CC(=CCOc1ccc2ccc(=O)oc2c1)C1=CC(=O)C(C)(C)O1` was run?
Answer: Its inhibition is 2.27% (inactive).

Question: How did the inhibition turn out when `c1ccc2sc(C3CCCNC3)nc2c1` (stereo not given) was run?
Answer: The inhibition was 3.32% (inactive).
